KCNQ2 pot: enhances the rat KCNQ2 potassium channel; O88943; CHO-K1 KCNQ2, FluxOR thallium flux fluorescence; hits give high values; B-score at 10 µM; hit rate 0.54% among 310,000; AID 2239;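 active = fluorescence ratio B-score at least 3 SD of library B-scores, with initial fluorescence B-score within 3 of them, cut at about 5.3 in these data; same plate scores as AID 2156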;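 note: B-score of peak minus minimum over baseline fluorescence ratio after K+ and Tl+ stimulus; positive B-score means potentiation of KCNQ2 with more thallium influx and brighter signal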
KCNQ2 block: KCNQ2 (rat) channel inhibition. B-score at 10 µM. AID 2156. CHO-K1 KCNQ2, FluxOR thallium flux, 20 min; hits give low values. hit rate 1.1% among 310,000. O88943;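 active = fluorescence ratio B-score at most minus 3 library SDs, with starting brightness B-score within 2 library SDs, cut at about -5.5 in these data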
Kir21 confirm: confirmation of mouse Kir2.1 potassium channel inhibitors. Kir2.1-expressing cells, FluxOR thallium flux fluorescence; hits give low values. shares compounds with KCNQ2 pot. hit rate 41% among 2,300. Tl flux remaining, % of negative control (hits give low values), % at 10 µM. AID 2032;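 active = Primary-screen hit whose thallium flux fell at least 3 control SD below untreated wells in both duplicates, with normal baseline fluorescence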;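 note: 0% = blank wells without stimulus and 100% = stimulated no-compound controls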
HEK293 ctr: counter-screen for Kir2.1 inhibitors: effect in parental HEK293 cells. shares compounds with KCNQ2 pot. FluxOR thallium flux fluorescence; 0% = unstimulated blank wells. FluxOR signal as % of negative control (100 = no effect), % at 10 µM. hit rate 19% among 2,300. AID 2105;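 active = dye signal at least 3 control SD above or below untreated wells in both duplicates, raw fluorescence within 3, either direction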;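 note: percent is based on the flux ratio of peak minus minimum fluorescence over baseline F0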
CHO-K1 Tl ctr: parental CHO-K1 activity in KCNQ2 potentiator counter-screen; shares compounds with KCNQ2 pot; parental CHO-K1 cells, FluxOR thallium flux fluorescence; zero = vehicle mean+3SD, 100% = vehicle-minus-blank window; activity increase over 3SD of controls, % at 10 µM; hit rate 43% among 1,200; AID 2282;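 active = signal rise of at least 3 SD above the untreated control mean, in both duplicate wells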;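 note: counter screen of KCNQ2 potentiator hits so any rise reflects channel-independent effects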
KCNQ1 pot spec: tests whether KCNQ2 potentiators also act on human KCNQ1; shares compounds with KCNQ2 pot; CHO KCNQ1 stable, FluxOR thallium flux fluorescence; beyond 3SD, as % of vehicle-control signal; activation over 3SD threshold, % at 10 µM; hit rate 28% among 1,200;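 active = fluorescence ratio rise of at least 3 SD of vehicle wells above their mean, in both replicate wells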;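 note: 0% = vehicle mean plus 3 SD and 100% = vehicle minus unstimulated blank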
KCNQ2 pot conf: rat KCNQ2 channel potentiator confirmation | shares compounds with KCNQ2 pot | CHO-KCNQ2 cells, FluxOR thallium flux fluorescence | potentiation, less the hit threshold, % at 10 µM | hit rate 68% among 1,200 | AID 2287;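 active = fluorescence ratio rising 3 SD or more over the vehicle control mean in both replicates, plus primary screen hit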;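 note: peak minus minimum thallium fluorescence divided by baseline after K/Tl stimulus; 0% = vehicle mean plus 3 SD and 100% = vehicle minus unstimulated blank difference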
Kir21 spec: mouse Kir2.1 off-target activity of KCNQ2 potentiators | shares compounds with KCNQ2 pot | HEK293 Kir2.1, FluxOR thallium flux fluorescence | activity over 3SD threshold, % at 10 µM | hit rate 2% among 1,200 | AID 2345;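 active = fluorescence ratio rise of at least 3 SD above the vehicle-control mean, seen in both replicates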;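 note: 0% = vehicle mean plus 3 SD and 100% = vehicle minus no-stimulus blank window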
KCNQ2 W236L pot: rat KCNQ2 W236L mutant potentiation by KCNQ2 potentiators | hit rate 10% among 940 | current increase over 3SD of negative controls (%), hits give high values, % at 25 µM | AID 2558 | shares compounds with KCNQ2 pot | CHO KCNQ2-W236L, automated patch clamp current;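 active = current increase at least 3 SD of the untreated controls above them in both duplicate recordings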
Target sequence (O88943 whole entry W236L, looked up): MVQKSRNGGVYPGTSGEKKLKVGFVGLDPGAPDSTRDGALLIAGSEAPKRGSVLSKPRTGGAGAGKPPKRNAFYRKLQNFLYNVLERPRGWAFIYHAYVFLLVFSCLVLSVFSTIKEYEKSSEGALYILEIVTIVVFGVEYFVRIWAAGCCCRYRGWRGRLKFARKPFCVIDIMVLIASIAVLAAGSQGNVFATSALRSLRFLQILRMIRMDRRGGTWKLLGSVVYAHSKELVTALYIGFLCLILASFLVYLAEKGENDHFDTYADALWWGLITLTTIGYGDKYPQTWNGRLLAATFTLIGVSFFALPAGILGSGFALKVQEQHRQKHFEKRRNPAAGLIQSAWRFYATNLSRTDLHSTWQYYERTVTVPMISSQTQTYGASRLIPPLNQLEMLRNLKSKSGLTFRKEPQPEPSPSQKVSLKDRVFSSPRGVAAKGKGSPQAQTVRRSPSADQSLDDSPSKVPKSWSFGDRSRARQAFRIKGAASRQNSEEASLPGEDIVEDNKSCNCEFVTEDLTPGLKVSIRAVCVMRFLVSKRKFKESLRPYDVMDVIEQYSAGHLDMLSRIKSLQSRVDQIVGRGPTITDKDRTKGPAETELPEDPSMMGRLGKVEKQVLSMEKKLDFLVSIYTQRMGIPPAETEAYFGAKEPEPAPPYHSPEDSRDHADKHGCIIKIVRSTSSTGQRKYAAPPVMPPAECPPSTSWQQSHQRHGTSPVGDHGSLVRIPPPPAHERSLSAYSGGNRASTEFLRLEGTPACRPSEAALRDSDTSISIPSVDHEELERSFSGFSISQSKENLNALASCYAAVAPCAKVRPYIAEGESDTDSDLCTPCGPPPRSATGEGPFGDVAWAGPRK
An asterisk follows results filed as active; i = inactive; x = no result given. In the library only some 1.6% were active in any assay of this set; here they are far more common.

SMILES	KCNQ2 pot	KCNQ2 block	Kir21 confirm	HEK293 ctr	others
O=C(CCNc1ccc(Cc2ccncc2)cc1)c1cccc([N+](=O)[O-])c1	x	i	x	x
CCCCN(C)CC(O)Cn1cc(/C=C/C(=O)c2cccs2)c2ccccc21 (centres undefined)	x	i	x	x
O=C(NCCCO)C(=O)Nc1cc2c3c(c1)CCN3C(=O)CC2	0.3	i	x	x
CCN(c1ccc(OC)cc1)S(=O)(=O)c1ccc2c(c1)NC(=O)CS2	x	i	x	x
CC1=CC(C#N)(C#N)C(C#N)(C#N)C(c2ccccc2)N1 (centres undefined)	x	i	x	x
FC(F)(F)c1cccnc1Oc1ccc(C2=NCCS2)cc1	5.37*	i	i	i	CHO-K1 Tl ctr=-33.6;KCNQ1 pot spec=30.1*;KCNQ2 pot conf=12.6*;Kir21 spec=-21.1;KCNQ2 W236L pot=i
CCn1c(CCNC(=O)c2ccc(C)cc2)nnc1SCc1ccc(Cl)c(Cl)c1	x	i	x	x
O=C(CC1CC2CCC1C2)NCCc1ccc(Cl)cc1 (centres undefined)	5.92*	i	x	x	CHO-K1 Tl ctr=-0.3;KCNQ1 pot spec=-16.7;KCNQ2 pot conf=0.8*;Kir21 spec=-74.7;KCNQ2 W236L pot=i
COc1ccc(C(=O)Nc2ccnn2C2CCN(C(=O)c3cnsn3)CC2)cc1	x	i	x	x
CCOC(=O)CCC(NC(=O)CCCCCCCC(=O)NC(CCC(=O)OCC)C(=O)OCC)C(=O)OCC (centres undefined)	0.29	i	x	x
Cc1c(C(=O)NC2CCS(=O)(=O)C2)oc2ccccc12 (centres undefined)	0.61	i	x	x
CC(C)(C)c1ccc(-c2nc(-c3ccncc3)no2)cc1	7*	i	i	i	CHO-K1 Tl ctr=54.1*;KCNQ1 pot spec=-12.9;KCNQ2 pot conf=45.5*;Kir21 spec=-35.8;KCNQ2 W236L pot=i
C=C(C)C1CC=C(C)/C(=N/NC(=O)CCC(=O)Nc2ccccc2Cl)C1 (centres undefined)	x	i	x	x
COc1ccc(/C=N/c2sc3c(c2C#N)CCN(Cc2ccccc2)C3)c(O)c1	x	i	x	x
CN(C(=O)COC(=O)/C=C/c1cccs1)c1c(N)n(Cc2ccccc2)c(=O)[nH]c1=O	0.41	i	x	x
CCOc1ccccc1N(CC(=O)Nc1cccc2ccccc12)S(C)(=O)=O	0.09	i	x	x
Oc1c(Cl)cc(Cl)cc1CNc1ccccn1	x	i	x	x
Oc1ccc(/C=N/Nc2nc(N3CCCC3)nc(N3CCCC3)n2)cc1O	x	i	x	x
C=CCc1ccccc1OCCNCc1ccccc1	x	i	31.5%*	i
CSc1cccc(NC(=O)Nc2ccccc2C(N)=O)c1	2.92	i	x	x
CC(C)(C)c1ccccc1OCCCCCn1ccnc1	-6.07	-6.07*	39.0%*	i
N#C/C(=C\c1cccnc1)c1ccccc1[N+](=O)[O-]	0.26	i	x	x
Cc1ccccc1N(C(=O)c1csnn1)C(C(=O)NC1CCCC1)c1ccncc1 (centres undefined)	x	i	x	x
CC(=O)N1CCC(N(CCN2CCOCC2)C(=S)Nc2ccc(C)c(C)c2)CC1	x	i	x	x
CN(CC(=O)NCCc1ccc(F)cc1)Cc1ccc(Br)cc1	-5.74	-5.74*	58.0%*	i
SMILES	KCNQ2 pot	KCNQ2 block	Kir21 confirm	HEK293 ctr	others
O=C(CSc1nnc(NC(=O)c2ccc(F)cc2F)s1)NC1CC1	x	i	x	x
CC(C)NC(=O)NC(=O)CSc1nncs1	x	i	x	x
O=C1c2ccccc2C(=O)N1CC(O)COc1ccccc1Cl (centres undefined)	x	i	x	x
CN(C)CCC(=O)C(Cc1ccccc1)c1ccccc1 (centres undefined)	x	i	x	x
CCCC(c1nnnn1CS(=O)(=O)c1ccc(C)cc1)N1CCN(CC)CC1 (centres undefined)	5.47*	i	i	i	CHO-K1 Tl ctr=32.5*;KCNQ1 pot spec=-8.5;KCNQ2 pot conf=0.3*;Kir21 spec=-27.8;KCNQ2 W236L pot=i
Cc1ccc(NC2CCCN(C(=O)c3cn(C)c4ccccc34)C2)cc1C (centres undefined)	x	i	x	x
O=[N+]([O-])c1cc(C(F)(F)F)ccc1Sc1nccn1Cc1ccccc1	x	i	58.5%*	i
Cc1c(Cl)cccc1NC(=O)CSc1ncnc2c1cnn2CCc1ccccc1	x	i	x	x
COCc1cc(C)nc(OCC(=O)N/N=C/c2ccc(-c3cc([N+](=O)[O-])ccc3Cl)o2)c1C#N	x	i	x	x
Cc1ccc(NC(=O)COC(=O)[C@H](C)NC(=O)c2ccccc2)cc1S(=O)(=O)N1CCOCC1	x	i	x	x
O=S(=O)(/N=C/c1c(O)ccc2ccccc12)c1cccs1	5.76*	i	i	i	CHO-K1 Tl ctr=-7.0;KCNQ1 pot spec=-27.2;KCNQ2 pot conf=-16.1;Kir21 spec=-35.8
O=C(NC1(O)C(=O)c2ccccc2C1=O)c1ccc(C(F)(F)F)cc1	x	i	x	x
O=C(Nc1ccon1)Nc1cc(Cl)ccc1Cl	x	i	x	x
Cc1cc(NS(=O)(=O)c2ccc(NC(=O)CSc3nc4ncccc4[nH]3)cc2)nc(C)n1	x	i	x	x
N#Cc1ccc(CSCC(=O)NN=C2CCCC2)cc1	x	i	x	x
Cn1nc(C(F)(F)F)c(/C=N/OC(=O)c2ccccc2)c1SCc1ccc(Cl)cc1	x	i	x	x
O=S(=O)(c1ccccc1)N(Cc1ccccc1)c1ccccn1	x	i	i	i
CCOC(=O)C(=Cc1cc(=O)c(OC)co1)C(=O)OCC	2.88	i	i	i
CC(NC(=O)CCc1ccccc1)c1ccc2c(c1)OCO2 (centres undefined)	8.48*	i	i	i	CHO-K1 Tl ctr=-2.9;KCNQ1 pot spec=-8.0;KCNQ2 pot conf=44.6*;Kir21 spec=-46.6;KCNQ2 W236L pot=i
C=CCSc1nc2sc3c(c2c(=O)n1CC)CCc1ccccc1-3	5.72*	i	i	194.5%*	CHO-K1 Tl ctr=-0.8;KCNQ1 pot spec=-16.5;KCNQ2 pot conf=17.6*;Kir21 spec=-31.1;KCNQ2 W236L pot=6.7%*
Cc1ccccc1C(=O)NC(=S)NCCC1=CCCCC1	0.92	i	x	x
COc1cc([N+](=O)[O-])ccc1NC(=O)NNC(=O)C(C)Oc1ccc(F)cc1F (centres undefined)	x	i	x	x
CCCCCC(O)(c1ccc(OC)cc1)C(CN1CCOCC1)c1ccccc1 (centres undefined)	6.22*	i	i	i	CHO-K1 Tl ctr=62.1*;KCNQ1 pot spec=-13.4;KCNQ2 pot conf=-1.5;Kir21 spec=-29.4;KCNQ2 W236L pot=i
N=c1c2c3c(sc2ncn1Cc1ccco1)CCCCC3	0.74	i	x	x
Cc1ccnc(NC(=O)CCC(=O)c2cc(C)sc2C)c1	0.96	i	x	x
CN(C)C(CNC(=O)CCc1nc2cc(Cl)ccc2n(Cc2ccccc2)c1=O)c1ccccc1 (centres undefined)	x	i	74.5%*	i
